This is a sample that favours compounds with a hit; in the whole collection about 6.5% have one here.
FMDV inh = blocks foot and mouth disease virus; 1.2% of 410,000 active; Potency, µM (titrated, usually from 57.9 µM), for inactives: at the highest dose activity change, negative = inhibition, hits mostly inhibitors; FMDV antiviral cell-based qHTS; calls by dose curve; tested in HEK293T cells; also: read-out not given here; potency is read from the fitted curve at half-maximal effect; nearly all actives have a fitted effect of over 45% in size
Marburg entry inh = Marburg virus entry inhibition; Potency, µM (series often up to 37.8 µM), for inactives: at the top dose activity change, negative = inhibition, most hits filed as inhibitors; Marburg virus pseudotyped entry inhibition, cell reporter; AID 540276; 1.8% of 300,000 active; calls by dose curve; tested in HEK293 cells; also: potency is read from the fitted curve at half-maximal effect
LASV entry inh = Lassa virus entry inhibition; Lassa virus pseudotype entry inhibition, cell reporter; Potency, µM (doses to about 37.9 µM), inactives show at the highest dose activity change, negative = inhibition, actives largely listed as inhibitors; 1.2% of 300,000 active; AID 540256; calls by dose curve; tested in HEK293 cells; also: potency is read from the fitted curve at half-maximal effect; nearly all actives have a fitted effect of over 50% in size
VACV mCherry inh = inhibitors of vaccinia virus infection (mCherry reporter signal); Vaccinia virus mCherry reporter infection, fluorescence; Potency, µM (series often up to 36.5 µM), for the others: at the highest dose activity change, negative = inhibition, hits mostly inhibitors; AID 720579; 0.63% of 310,000 active; calls by dose curve; tested in A549 cells; also: potency is read from the fitted curve at half-maximal effect; nearly all actives have a fitted effect of over 35% in size
Vaccinia Venus = inhibitors of vaccinia virus (Venus reporter). Vaccinia virus Venus reporter expression, fluorescence. 0.46% of 330,000 active. Potency, µM (doses to about 36.5 µM), inactives show at the highest dose activity change, negative = inhibition, hits mostly inhibitors. AID 720580; calls by dose curve; tested in A549 cells; also: potency is read from the fitted curve at half-maximal effect; nearly all actives have a fitted effect of over 30% in size
HCMV antiviral = blocks human cytomegalovirus replication; HFF cells, HCMV-luciferase reporter, 72 h; hits give low values; activity change, negative = inhibition, % at 57.5 µM; 4.5% of 410,000 active; in the data active = activity change below about -60%; inconclusive = no clear call, values can overlap the other calls; inactive = above about -39%
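Two compound doses tested in HFFs infected with HCMV-luciferase, MOI 1 PFU/cell, 72 h at 37C. Lysate luminescence read with OneGlo; data normalized against buffer-only and 10uM Salinomycin inhibitor controls.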
Starred values were filed as active, the others as inactive; i = inactive; ? = inconclusive; / = not tested or not shown; ! = not confirmed by another sample; [ ] = remark or other dose. % is scaled to controls: 0 for no effect and ±100 for the full control effect.

SMILES	FMDV inh	Marburg entry inh	LASV entry inh	VACV mCherry inh	Vaccinia Venus	HCMV antiviral
CC(C(O)c1ccc(O)cc1)N1CCC(Cc2ccccc2)CC1 (stereo unspecified)	?	21µM*	23µM*	?	-22%	?
COc1ccccc1CNC(=O)CSc1nc2nc(C)c(Cc3ccccc3Cl)c(C)n2n1	0%	9%[46.1 µM]	-6%[46.1 µM]	-8%	-9%	-3
Cc1ccc(C(=O)N2c3ccc(C)cc3C(C)(c3ccccc3)CC2(C)C)cc1 (stereo unspecified)	0%	/	15%[46.1 µM]	-8%	-11%	?
COc1ccc(CNC(=O)C(=O)NCC(c2cccnc2)N2CCN(c3ccccc3F)CC2)cc1 (stereo unspecified)	-7%	/	9%[46.1 µM]	?	?	-70*
CC(C)C[C@H]1CN([C@@H](Cc2ccc(O)cc2)CN2CCC[C@@H]2CN2C(=O)C(=O)NC[C@@H]2Cc2ccccc2)C(=O)C(=O)N1CC1CCCCCC1	9%	/	/	-22%	-14%	-65*
O=S(=O)(c1ccc(Cl)cc1)c1nc(-c2ccccc2)oc1N1CCN(c2ccccc2)CC1	-21%	?	2%[46.1 µM]	-8%	-5%	-10
COc1cc2c(cc1OC)CN(CC(=O)Nc1ccc(Cl)cc1Cl)CC2	-17%	-1%	?	-15%	-7%	?
Cc1c(Cl)cccc1NC(=O)CSc1nc(=O)n(Cc2ccncc2)c2c1CCC2	-21%	/	-21%[46.1 µM]	-30%	-16%	7
Clc1ccc(-c2nc(-c3ccccn3)no2)cc1Cl	/	2.9µM*	?	-1%	-7%	66
CCOc1cc(CNCCc2ccc(S(N)(=O)=O)cc2)ccc1OCc1ccc(Cl)cc1	?	?	?	/	11µM*	-103*
COc1ccc(CCNC(=O)c2ccc3c(c2)N=C(C)c2ccccc2S3)cc1OC	0%	-21%[46.1 µM]	-16%[46.1 µM]	-18%	-19%	-34
CCCCNC(=O)CSc1nc2cc3c(cc2c(=O)n1Cc1ccco1)OCO3	?	-27%	-6%	-1%	5%	-61*
COCC(C)n1c(-c2ccc3c(c2)NC(=O)CO3)csc1=Nc1ccc(OC(F)F)cc1 (stereo unspecified)	20µM*	?	?	?	?	-88*
CCc1ccc(C(=O)NNc2ccccc2F)cc1	66%	4.5µM*	?	?	-3%	?
FC(F)(F)c1ccc(CSc2nccn2-c2ccccc2)cc1	0%	-19%	-1%	-7%	-17%	6
CCCC(=O)N1CC2(C1)CN(C(=O)CN1CCOCC1)[C@H](CO)c1c2c2ccc(OC)cc2n1C	/	/	/	/	/	1
CCN(CC)S(=O)(=O)c1cc(NC(=O)C(C)N2CC=C(c3ccccc3)CC2)ccc1C (stereo unspecified)	?	?	16µM*	?	-29%	-30
COc1ccc2c(c1)c1nnc(SC(C)C)nc1n2C	/	/	/	-9%	-8%	/
COC(=O)[C@@H]1CC(=O)N[C@@H]1c1ccc(OC(C)C)c(OC)c1	/	/	/	/	/	-17
CCOC(=O)c1sc(N(Cc2ccccc2)C(=O)COC(=O)c2ccc(O)cc2)nc1C	0%	?	2.1µM*	i	?	?
COc1cc(/C=N/NC(N)=S)ccc1OCc1ccc(C)cc1	21%	?	?	11µM*	?	?
O=C(NC(NNc1ccc([N+](=O)[O-])cc1)(C(F)(F)F)C(F)(F)F)c1ccccc1Cl	?	24%	5%	/	/	6
CCN(CC)c1ccc2cc(-c3nc(-c4ccccc4)no3)c(=O)oc2c1	56%	/	0%[46.1 µM]	-13%	-4%	67
O=C(CCCc1nc(-c2ccccc2)no1)NC1CCCC1	-5%	-10%[46.1 µM]	14%[46.1 µM]	-13%	-4%	11
COC(=O)c1csc(C(=O)c2c[nH]c3ccccc23)n1	-11%	/	/	/	/	/
SMILES	FMDV inh	Marburg entry inh	LASV entry inh	VACV mCherry inh	Vaccinia Venus	HCMV antiviral
Cc1cc(C)c2c(N)c(C(=O)Nc3ncc(C)s3)sc2n1	5µM*	0.5µM*	0.2µM*	-2%	-24%	-86*
Cc1cc(C)c2nc(NCCCNC(=S)NCCCN(C)C)c(C#N)cc2c1	?	/	/	/	/	-7
O=c1[nH]c(SCCOc2cccc3ccccc23)nc2ccccc12	0%	2.8µM*	?	-4%	-3%	?
N/C(=N\N=C\c1ccc(O)cc1)c1nonc1N	-7%	21µM*	?	i	1%	19
Cc1ccc(F)cc1C(=O)Nc1ccn2ccnc2n1	/	/	/	/	/	2
Cc1ccc(CNC(=O)c2ccc(-n3c(C)cc4c3CCCC4)cc2)cc1	-3%	/	?	-14%	-9%	-8
Cc1ccc(NC(=O)Nc2nnc(N3CCCCC3)s2)c(C)c1	12%	-10%[46.1 µM]	2%[46.1 µM]	-7%	-8%	18
COc1ccccc1N1CCN(S(=O)(=O)c2ccc(-c3ccno3)cc2OC)CC1	-22%	/	-22%[46.1 µM]	-17%	-14%	-17
Cc1ccc(Cn2nnc3c(=O)[nH]c(C4CCN(S(=O)(=O)c5cc(C)ccc5C)CC4)nc32)cc1	?	?	14µM*	-13%[1.46 µM]	?	37
Cc1cccc(CNC(=O)c2cnn(-c3nccc(-c4cc(C)sc4C)n3)c2C)n1	-8%	/	/	-4%	-1%	/
CC(C)c1ccc(N2C(=O)N(Cc3cccc([N+](=O)[O-])c3)c3ccccc3S2(=O)=O)cc1	?	/	3%[46.1 µM]	3%	-6%	-34
Cc1ccc(-c2noc(CCCC(=O)Nc3cccnc3)n2)cc1	?	?	?	-14%	?	-63*
O=C(Nc1ccc([N+](=O)[O-])cc1Cl)c1cc(Cl)ccc1O	6.3µM*!	1.1µM*	1.3µM*	?	?	-98*
O=C(Cc1ccc(Cl)cc1)NC1CCCCCC1	45%	5%	?	i	-8%	13
O=C(NC1CCN(C(=O)NC2CCCCC2)CC1)c1ccco1	0%	?	29%	i	-20%	-107*
Cc1ccc(N=C2NC(=O)/C(=C\c3ccsc3)S2)c(C)c1	4%	-23%	?	-19%	-28%	-72*
CC(C)c1c(C(=O)N(C)CC2CCCN(C)C2)cnn1-c1nccc(-c2cccs2)n1 (stereo unspecified)	9%	/	/	-20%	-16%	/
CCCCN(C)C(=O)c1ccc2c(c1)N(Cc1ccc(F)cc1)C(=O)c1ccccc1S2(=O)=O	-7%	?	-13%[46.1 µM]	i	-15%	-23
CCN(CC)S(=O)(=O)c1ccc(NC(=O)c2ccc(CN3CCOCC3)cc2)cc1	/	?	?	?	?	-95*
Cc1cc(C)nc(SC2=CS(=O)(=O)c3ccccc32)n1	?	4.5µM*	?	13µM*	2µM*	-6
CCC(=O)N1CCN(c2ccc(NC(=O)c3ccc([N+](=O)[O-])o3)cc2Cl)CC1	?	?	?	13µM*	11µM*	-96*
